The list shows a part of the results. How many sequences the whole screen found active is unknown.
Molecular target: furin, P09958
Assay: furin cleavage Z-score vs untreated control; higher = more cleavage, active = 3.5 or more, inactive = 1 or less, 8 variable residues between constant flanks
Procedure, shortened: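 Furin cleavage was scored on 8-mer peptides joined to a cDNA oligonucleotide and bound to magnetic beads at the N-terminus. Digestion with purified furin (1:10 enzyme:substrate, 0.01 ml, 50 mM HEPES pH 7.5, CaCl2, NaCl) lasted 7.5, 15 or 30 min. Freed DNA was tagged with adapters by PCR, sequenced and counted; the cleavage Z-score is the lowess-adjusted log count versus furin-free reactions, scaled by median absolute deviation.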

Sequence of furin, P09958 (P09958 whole entry): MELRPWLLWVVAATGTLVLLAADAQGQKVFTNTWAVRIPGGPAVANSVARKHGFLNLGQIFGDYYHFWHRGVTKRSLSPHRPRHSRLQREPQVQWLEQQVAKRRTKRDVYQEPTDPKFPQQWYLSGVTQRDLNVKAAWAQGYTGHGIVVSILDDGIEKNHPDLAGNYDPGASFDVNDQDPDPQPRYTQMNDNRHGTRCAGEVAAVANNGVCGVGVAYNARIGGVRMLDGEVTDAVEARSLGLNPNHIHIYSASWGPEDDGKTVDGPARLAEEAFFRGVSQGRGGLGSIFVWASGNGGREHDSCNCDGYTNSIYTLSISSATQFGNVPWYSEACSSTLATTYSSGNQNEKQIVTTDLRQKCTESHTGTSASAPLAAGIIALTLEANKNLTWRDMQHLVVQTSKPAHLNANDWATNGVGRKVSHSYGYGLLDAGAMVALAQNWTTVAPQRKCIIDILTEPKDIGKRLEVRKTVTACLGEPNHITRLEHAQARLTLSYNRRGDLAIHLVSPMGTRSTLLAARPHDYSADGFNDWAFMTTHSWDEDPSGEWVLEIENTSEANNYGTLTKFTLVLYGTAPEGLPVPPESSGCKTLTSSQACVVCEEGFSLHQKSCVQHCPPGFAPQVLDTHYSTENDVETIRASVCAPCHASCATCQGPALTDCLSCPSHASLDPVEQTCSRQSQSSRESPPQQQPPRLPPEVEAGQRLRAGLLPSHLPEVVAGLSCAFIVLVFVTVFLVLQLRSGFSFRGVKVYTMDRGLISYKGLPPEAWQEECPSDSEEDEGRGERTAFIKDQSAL

B1: HC2076 (peptide)
chain: CAVVCCSMGYAGNASASA
With B1 the “furin cleavage Z-score” value (7.5 min) was -1.88 (inactive), the “furin cleavage Z-score” value (15 min) was -0.775 (inactive) and the “furin cleavage Z-score” value (30 min) was -0.0504 (inactive).

B2: HC2032 (peptide)
chain: CAVVECSMSYAGNASASA
B2 was tested, and the “furin cleavage Z-score” value (7.5 min) was -0.21 (inactive), the “furin cleavage Z-score” value (15 min) was -0.185 (inactive) and the “furin cleavage Z-score” value (30 min) was 0.282 (inactive).

B3: HC869 (peptide)
chain: CAYYRGLDVSAGNASASA
With B3 the “furin cleavage Z-score” value (7.5 min) was 0.136 (inactive), the “furin cleavage Z-score” value (15 min) was -0.206 (inactive) and the “furin cleavage Z-score” value (30 min) was -0.42 (inactive).

B4: FS-514 (peptide)
chain: CAVRFRGKREAGNASASA
In the case of B4, the “furin cleavage Z-score” value (7.5 min) is reported as 11.2 (active), the “furin cleavage Z-score” value (15 min) is reported as 9.46 (active) and the “furin cleavage Z-score” value (30 min) is reported as 7.95 (active).

B5: HC617 (peptide)
chain: CAVRVQGLLRAGNASASA
With B5 the “furin cleavage Z-score” value (7.5 min) was -0.956 (inactive), the “furin cleavage Z-score” value (15 min) was -0.879 (inactive) and the “furin cleavage Z-score” value (30 min) was -0.866 (inactive).

B6: FS-1748 (peptide)
chain: CARLSRGTRPAGNASASA
B6 was tested, and the “furin cleavage Z-score” value (7.5 min) was 1.1, the “furin cleavage Z-score” value (15 min) was 0.607 (inactive) and the “furin cleavage Z-score” value (30 min) was 1.39.

B7: FS-1584 (peptide)
chain: CAALSRGKREAGNASASA
B7 was tested, and the “furin cleavage Z-score” value (7.5 min) was 11.2 (active), the “furin cleavage Z-score” value (15 min) was 11.6 (active) and the “furin cleavage Z-score” value (30 min) was 8.56 (active).

B8: FS-2430 (peptide)
chain: CARLFRGLDSAGNASASA
B8 was tested, and the “furin cleavage Z-score” value (7.5 min) was -0.523 (inactive), the “furin cleavage Z-score” value (15 min) was -0.794 (inactive) and the “furin cleavage Z-score” value (30 min) was 0.531 (inactive).

B9: HC1330 (peptide)
chain: CATLSTALAEAGNASASA
For B9, the “furin cleavage Z-score” value (7.5 min) was -0.432 (inactive), the “furin cleavage Z-score” value (15 min) was -1.49 (inactive) and the “furin cleavage Z-score” value (30 min) was -1.25 (inactive).

B10: HC1748 (peptide)
chain: CAMEECSQWLAGNASASA
With B10 the “furin cleavage Z-score” value (7.5 min) was 1.29, the “furin cleavage Z-score” value (15 min) was 1.35 and the “furin cleavage Z-score” value (30 min) was -0.383 (inactive).

B11: HC1278 (peptide)
chain: CAQEMGGNITAGNASASA
With B11 the “furin cleavage Z-score” value (7.5 min) was 0.989 (inactive), the “furin cleavage Z-score” value (15 min) was 0.052 (inactive) and the “furin cleavage Z-score” value (30 min) was 0.798 (inactive).

B12: HC398 (peptide)
chain: CAANGSGPDQAGNASASA
In the case of B12, the “furin cleavage Z-score” value (7.5 min) is reported as -0.135 (inactive), the “furin cleavage Z-score” value (15 min) is reported as -1.15 (inactive) and the “furin cleavage Z-score” value (30 min) is reported as 0.257 (inactive).

B13: HC1992 (peptide)
chain: CAEVCCSMSYAGNASASA
In the case of B13, the “furin cleavage Z-score” value (7.5 min) is reported as 0.759 (inactive), the “furin cleavage Z-score” value (15 min) is reported as 0.26 (inactive) and the “furin cleavage Z-score” value (30 min) is reported as 0.528 (inactive).

B14: FS-2079 (peptide)
chain: CARRRRLVWTAGNASASA
In the case of B14, the “furin cleavage Z-score” value (7.5 min) is reported as -0.712 (inactive), the “furin cleavage Z-score” value (15 min) is reported as 0.718 (inactive) and the “furin cleavage Z-score” value (30 min) is reported as 2.58.

B15: FS-2232 (peptide)
chain: CARRRRDVVTAGNASASA
With B15 the “furin cleavage Z-score” value (7.5 min) was 11.1 (active), the “furin cleavage Z-score” value (15 min) was 11.8 (active) and the “furin cleavage Z-score” value (30 min) was 8.98 (active).

B16: FS-1789 (peptide)
chain: CARRRRSVQLAGNASASA
With B16 the “furin cleavage Z-score” value (7.5 min) was 1.43, the “furin cleavage Z-score” value (15 min) was 0.51 (inactive) and the “furin cleavage Z-score” value (30 min) was 2.7.

B17: FS-2831 (peptide)
chain: CARTMRSSAGAGNASASA
For B17, the “furin cleavage Z-score” value (7.5 min) was 0.517 (inactive), the “furin cleavage Z-score” value (15 min) was -0.365 (inactive) and the “furin cleavage Z-score” value (30 min) was 0.495 (inactive).

B18: FS-2403 (peptide)
chain: CARRRRCVGLAGNASASA
For B18, the “furin cleavage Z-score” value (7.5 min) was 2.54, the “furin cleavage Z-score” value (15 min) was 1.19 and the “furin cleavage Z-score” value (30 min) was 5.18 (active).

B19: HC1079 (peptide)
chain: CAAAIGSVGLAGNASASA
B19 was tested, and the “furin cleavage Z-score” value (7.5 min) was -0.425 (inactive), the “furin cleavage Z-score” value (15 min) was -0.896 (inactive) and the “furin cleavage Z-score” value (30 min) was -0.452 (inactive).

B20: FS-2595 (peptide)
chain: CARRRRAVGLAGNASASA
With B20 the “furin cleavage Z-score” value (7.5 min) was 3.99 (active), the “furin cleavage Z-score” value (15 min) was 4.72 (active) and the “furin cleavage Z-score” value (30 min) was 5.23 (active).

B21: FS-1936 (peptide)
chain: CARTMRSVGLAGNASASA
B21 was tested, and the “furin cleavage Z-score” value (7.5 min) was 5.41 (active), the “furin cleavage Z-score” value (15 min) was 6.11 (active) and the “furin cleavage Z-score” value (30 min) was 5.7 (active).

B22: HC2103 (peptide)
chain: CAADVVCCSMAGNASASA
With B22 the “furin cleavage Z-score” value (7.5 min) was 1.06, the “furin cleavage Z-score” value (15 min) was 0.666 (inactive) and the “furin cleavage Z-score” value (30 min) was 0.566 (inactive).

B23: HC602 (peptide)
chain: CATLVFDITKAGNASASA
With B23 the “furin cleavage Z-score” value (7.5 min) was 1.27, the “furin cleavage Z-score” value (15 min) was 0.292 (inactive) and the “furin cleavage Z-score” value (30 min) was -0.917 (inactive).

B24: HC652 (peptide)
chain: CALITWGADTAGNASASA
In the case of B24, the “furin cleavage Z-score” value (7.5 min) is reported as 0.62 (inactive), the “furin cleavage Z-score” value (15 min) is reported as 1.26 and the “furin cleavage Z-score” value (30 min) is reported as -1.35 (inactive).

B25: HC1263 (peptide)
chain: CAQLSAPSLKAGNASASA
In the case of B25, the “furin cleavage Z-score” value (7.5 min) is reported as 1.12, the “furin cleavage Z-score” value (15 min) is reported as 0.729 (inactive) and the “furin cleavage Z-score” value (30 min) is reported as -0.193 (inactive).

B26: FS-1952 (peptide)
chain: CARGRRSLEFAGNASASA
For B26, the “furin cleavage Z-score” value (7.5 min) was 4.88 (active), the “furin cleavage Z-score” value (15 min) was 7.64 (active) and the “furin cleavage Z-score” value (30 min) was 7.06 (active).

B27: FS-2202 (peptide)
chain: CAVYRRSLGKAGNASASA
With B27 the “furin cleavage Z-score” value (7.5 min) was -0.0765 (inactive), the “furin cleavage Z-score” value (15 min) was -0.584 (inactive) and the “furin cleavage Z-score” value (30 min) was -0.11 (inactive).

B28: FS-3100 (peptide)
chain: CARSVRPVEFAGNASASA
With B28 the “furin cleavage Z-score” value (7.5 min) was -0.873 (inactive), the “furin cleavage Z-score” value (15 min) was -2.07 (inactive) and the “furin cleavage Z-score” value (30 min) was -1.68 (inactive).

B29: FS-1713 (peptide)
chain: CARGRRSLGSAGNASASA
In the case of B29, the “furin cleavage Z-score” value (7.5 min) is reported as 7.83 (active), the “furin cleavage Z-score” value (15 min) is reported as 9.89 (active) and the “furin cleavage Z-score” value (30 min) is reported as 8.32 (active).

Reference: the supplement of paper PMC3545927
